Assay outcomes: PubChem, National Center for Advancing Translational Sciences (NCATS)
HCMV inh: human cytomegalovirus inhibition; HFF cells, HCMV-luciferase reporter, 72 h; stronger effect = lower value; activity change, negative = inhibition, % at 57.5 µM; 410,000 compounds, 4.5% hits; AID 1259415; in the data active = activity change below about -60%; inconclusive = no clear call, values can overlap the other calls; inactive = above about -39%
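Inhibition of viral replication was scored as loss of reporter luminescence in HFFs infected with HCMV-luciferase (MOI 1 PFU/cell) for 72 h; compounds tested at 2 doses, normalized to buffer and Salinomycin controls.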
VACV Venus inh: vaccinia inhibition (Venus reporter). Vaccinia virus Venus reporter expression, fluorescence. AID 720580. 330,000 compounds, 0.46% hits. Potency, µM (doses to about 36.5 µM), inactives show at the highest dose activity change, negative = inhibition, usual class: inhibitors; calls by dose curve; tested in A549 cells; also: potency is read from the fitted curve at half-maximal effect; nearly all actives have a fitted effect of over 30% in size
Marburg entry inh: Marburg virus entry inhibition. AID 540276. 300,000 compounds, 1.8% hits. Potency, µM (series often up to 37.8 µM), inactives show at the highest dose activity change, negative = inhibition, usual class: inhibitors. Marburg virus pseudotyped entry inhibition, cell reporter; calls by dose curve; tested in HEK293 cells; also: potency is read from the fitted curve at half-maximal effect
FMDV antiviral: antivirals against foot and mouth disease virus. Potency, µM (series often up to 57.9 µM), for inactives: at the highest dose activity change, negative = inhibition, hits mostly inhibitors. AID 1159524. 410,000 compounds, 1.2% hits. FMDV antiviral cell-based qHTS; calls by dose curve; tested in HEK293T cells; also: read-out not given here; potency is read from the fitted curve at half-maximal effect; nearly all actives have a fitted effect of over 45% in size
LASV entry inh: blocks Lassa virus binding to or entry into cells; Lassa virus pseudotype entry inhibition, cell reporter; 300,000 compounds, 1.2% hits; Potency, µM (titrated, usually from 37.9 µM), inactives show top-dose activity change, negative = inhibition, usual class: inhibitors; calls by dose curve; tested in HEK293 cells; also: potency is read from the fitted curve at half-maximal effect; nearly all actives have a fitted effect of over 50% in size
VACV mCherry inh: vaccinia inhibition (mCherry reporter) | Vaccinia virus mCherry reporter infection, fluorescence | Potency, µM (highest dose often 36.5 µM), without a hit: at the top dose activity change, negative = inhibition, actives largely listed as inhibitors | 310,000 compounds, 0.63% hits; calls by dose curve; tested in A549 cells; also: potency is read from the fitted curve at half-maximal effect; nearly all actives have a fitted effect of over 35% in size
Active calls of the source: *; [ ] = remark or other dose. Hits are enriched below; roughly 6.5% of the tested compounds scored in any of these assays. % is scaled to controls: 0 for no effect and ±100 for the full control effect.

C[C@@H]1CN([C@@H](C)CO)C(=O)CCCn2cc(nn2)CO[C@H]1CN(C)C(=O)Nc1ccc(F)cc1 was read as HCMV inh -8.
`c1ccc(CC2CCN(C3=Nc4cccc5cccc3c45)CC2)cc1` gave VACV Venus inh -28%, Marburg entry inh 16µM*, FMDV antiviral inconclusive, LASV entry inh -10% and VACV mCherry inh -13%.
`O=C(CN1CCC2(CC1)OCCO2)c1ccc2cc[nH]c2c1` gave HCMV inh -66*, VACV Venus inh -4%, Marburg entry inh inconclusive, FMDV antiviral 44%, LASV entry inh 26%[14.3 µM] and VACV mCherry inh inactive.
Cc1ccc(-c2ccc(C(=O)NCc3ccc(Cl)cc3)o2)c2ccccc12 was read as HCMV inh -10, VACV Venus inh -19%, Marburg entry inh 5%, FMDV antiviral -25%, LASV entry inh 21µM* and VACV mCherry inh inconclusive.
O=C(Cc1ccccc1F)N1CCC(c2nc3c(nnn3Cc3cccc(Cl)c3)c(=O)[nH]2)CC1 was read as HCMV inh -62*, VACV Venus inh -6%, Marburg entry inh -17%[46.1 µM], FMDV antiviral -18%, LASV entry inh inconclusive and VACV mCherry inh -21%.
For COC(=O)C1=C(C(=O)OC)[C@@H]2N(Cc3ccccc3)c3ccccc3[C@@]23C[C@@H](C(=O)OC)N(C(=O)NCCBr)C3=N1 the results were Marburg entry inh 8%[14.2 µM].
`CCc1cc(=O)oc2c(CNCc3ccc(OC)cc3OC)c(O)c(Cl)cc12` gave HCMV inh 160, VACV Venus inh -4%, Marburg entry inh -3%, FMDV antiviral -7%, LASV entry inh inconclusive and VACV mCherry inh -12%.
For O=[N+]([O-])c1cccc(NC(=S)Nc2nc(-c3ccc(Cl)cc3Cl)cs2)c1 the results were HCMV inh -87*.
COc1cc(OC)cc(C(=O)N2CCN(c3ccccc3F)CC2)c1 was read as HCMV inh -35, VACV Venus inh inconclusive, Marburg entry inh inconclusive, FMDV antiviral 31%, LASV entry inh -25% and VACV mCherry inh -9%.
`COc1ccc(NC(=O)c2nc(S(=O)(=O)Cc3cccc(C)c3)ncc2Cl)c(OC)c1` gave HCMV inh -79* and FMDV antiviral 3.2µM*.
`CC(=O)Nc1ccccc1C` gave HCMV inh inconclusive, VACV Venus inh -14%, FMDV antiviral -19% and VACV mCherry inh inactive.
Screening COc1ccccc1CCn1cnc(-c2ccccc2F)c1CC(C)C returned HCMV inh -83*.
`CNC(=S)N/N=C(\C)c1ccc2c(c1)OCCO2` gave HCMV inh 38, VACV Venus inh -22%, Marburg entry inh inconclusive, FMDV antiviral 18%, LASV entry inh -1% and VACV mCherry inh -19%.
`COc1cc(CCNC2=CC(=O)c3ncccc3C2=O)ccc1O` gave HCMV inh 0, VACV Venus inh 10µM*, Marburg entry inh inconclusive, FMDV antiviral 40µM*, LASV entry inh inconclusive and VACV mCherry inh 10µM*.
`Cc1cc(C(C)(C)C)oc1C(=O)N1CCN(C(=O)c2oc(C(C)(C)C)cc2C)CC1` gave HCMV inh -66*, Marburg entry inh 3% and FMDV antiviral inconclusive.
`COc1ccc(C2NCCc3c2[nH]c2ccccc32)cc1CN1CCc2cc(OC)c(OC)cc2C1C` (stereo not given) gave VACV Venus inh -12%, FMDV antiviral -15% and VACV mCherry inh inconclusive.
Screening FC(F)Sc1ccc(-n2c(-c3ccc(Cl)cc3)c[n+]3c2CCC3)cc1 returned HCMV inh -25, VACV Venus inh -3%, FMDV antiviral -25% and VACV mCherry inh -1%.
`COC1=CC2C(=O)C(C1=O)C1c3ccccc3CC21` (stereo not given) gave Marburg entry inh -3%[14.2 µM].
Screening CN(C)c1ccc(/C=c2\[nH]c(=O)/c(=C\c3ccc(N(C)C)cc3)[nH]c2=O)cc1 returned VACV Venus inh -6% and VACV mCherry inh inactive.
CCN1CC(=O)Nc2cc(S(=O)(=O)N3CCOCC3)ccc21 was read as HCMV inh -60*, VACV Venus inh 2%, Marburg entry inh -9%, FMDV antiviral -13%, LASV entry inh -14% and VACV mCherry inh -12%.
Screening Cc1cccc(NC(=O)COc2ccccc2C(=O)Nc2ccccc2)c1 returned VACV Venus inh -12% and VACV mCherry inh inactive.
COc1ccc(-c2nc(C#N)c(NCc3ccc(F)cc3)o2)cc1OC was read as HCMV inh 25, VACV Venus inh 13µM*, Marburg entry inh 0%, FMDV antiviral inconclusive and LASV entry inh -1%.
CSc1ccccc1NC(=O)CN(C)CC(=O)NCc1ccccc1 was read as HCMV inh -84*, VACV Venus inh 9%, Marburg entry inh -15%, FMDV antiviral -6%, LASV entry inh -16% and VACV mCherry inh inactive.
COc1cc(NC(=O)C2=C(N3CCOCC3)/C(=C\c3ccc(N(C)C)cc3)CCC2)cc(OC)c1OC was read as HCMV inh -91*, VACV Venus inh inconclusive, Marburg entry inh inconclusive, FMDV antiviral inconclusive, LASV entry inh inconclusive and VACV mCherry inh inconclusive.
For CCOc1ccc(CCN2C(=O)C(=O)N([C@@H](CC(C)C)CN3CCC[C@@H]3CN3C(=O)C(=O)NC[C@@H]3Cc3ccccc3)C[C@@H]2CC(C)C)cc1 the results were HCMV inh -14, VACV Venus inh 13µM*, FMDV antiviral inconclusive and VACV mCherry inh -1%.
Screening COc1ccc(OC)c(S(=O)(=O)N(C)CC(=O)N2CCN(c3ccc(F)cc3)CC2)c1 returned HCMV inh 48, VACV Venus inh -4%, Marburg entry inh -10%, LASV entry inh -16% and VACV mCherry inh inconclusive.
For CN(Cc1cccs1)[C@H]1CC[C@@]23CCCN2C(=O)CCC[C@H]3[C@H]1Cc1ccccc1 the results were HCMV inh -35.
For Cc1cccc(NC(=O)c2sc3nc(-c4cc5ccc(O)cc5oc4=O)[nH]c(=O)c3c2C)c1 the results were HCMV inh -8, VACV Venus inh 70%, FMDV antiviral -24%, LASV entry inh inconclusive and VACV mCherry inh -20%.
`CS(=O)(=O)Nc1ccccc1C(=O)Nc1cc(Cl)cc(Cl)c1` gave HCMV inh -103*, VACV Venus inh 11µM*, Marburg entry inh inconclusive, FMDV antiviral inconclusive, LASV entry inh inconclusive and VACV mCherry inh 7.9µM*.
Screening CCn1c(=O)c(C(C)=O)nc2ccccc21 returned HCMV inh -66*, VACV Venus inh 68%, Marburg entry inh 12%, FMDV antiviral -18% and LASV entry inh -5%.
`CC1=C(C(=O)Nc2ccccc2)C(c2ccc(C)cc2)N=C(Nc2nc3ccccc3o2)N1` (stereo not given) gave HCMV inh -67*, VACV Venus inh inconclusive, Marburg entry inh inconclusive, FMDV antiviral -23%, LASV entry inh inconclusive and VACV mCherry inh inconclusive.
For COc1ccc(C(=O)Nc2nc(C)c3cc4c(cc3n2)OCO4)cc1 the results were HCMV inh 1, VACV Venus inh -2%, Marburg entry inh inconclusive, FMDV antiviral 25µM*, LASV entry inh -1%[46.1 µM] and VACV mCherry inh -7%.
